Records with an inconclusive call do not appear. The source made the active and inactive calls. Unless noted, the call rests on the fitted dose curve; in most records, active means well fitted curve in either direction with a large enough effect (not every such curve was filed as active); inconclusive means small, poorly fitted or top-dose-only effect, or another doubt; inactive means flat fitted curve, though single readings scatter.
Experiments:
[1] = biological target: Lysosomal acid glucosylceramidase (Homo sapiens) (UniProt P04062); experiment: Glucocerebrosidase-p2 (AID 348; in the data active means potency below about 10 µM; further: potency means the concentration at half of the fitted maximal effect); conditions: purified GBA, blue fluorogenic substrate, 40 min
Procedure, shortened: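 Compounds titrated from 0.6 nM upwards against 0.2 nM enzyme in pH 5.9 citric acid/KH2PO4, taurocholate, tween-20; blue fluorogenic substrate 80 uM, 40 min room temperature, stopped and read Ex 365/Em 440 for AC50.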

[2] = AP1 Signaling Pathway (AID 357); conditions: ME-180 AP-1-bla reporter, EGF-induced, beta-lactamase ratio, 5 h; at 7.69 µM (top of the series) unless noted;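 further: ME-180 reporter cells stimulated with EGF at its EC50 level; on the % scale 0 is the no-effect control and ±100 the full control effect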
Procedure, shortened: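 In this screen, ME-180 cells in Opti-MEM with 0.5% dialyzed FBS received EC50 EGF and compound titrations for 5 h. AP-1 reporter beta-lactamase was detected via CCF4 ratio, giving AC50 for positive and negative modulators.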

[3] = NFAT Signaling Pathway (AID 444); conditions: Jurkat NFAT-bla M1, carbachol, beta-lactamase ratio, 5 h; at 7.69 µM (top of the series) unless noted;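 further: carbachol stimulus at about its EC50 of 1 µM final; on the % scale 0 is the no-effect control and ±100 the full control effect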
Procedure, shortened: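 Jurkat cells with NFAT-driven β-lactamase reporter and co-expressed M1 receptor, stimulated with carbachol (final 1 uM, ~EC50), compound titration, 5 h at 37 °C. CCF4 loaded 1 h at RT; 460/530 nm ratio gave %activity and AC50.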

[4] = Stat Signaling Pathway (AID 446); conditions: ME-180 SIE beta-lactamase reporter, IL-6 stimulated, 5 h; at 7.69 µM (top of the series) unless noted;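 further: ME-180 cervical cancer cells given 40 pM IL-6 alongside compound; SIE-controlled beta-lactamase reporter measured as 460/530 nm FRET emission ratio; on the % scale 0 is the no-effect control and ±100 the full control effect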
Procedure, shortened: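 ME-180 cells carrying a SIE-driven beta-lactamase reporter are stimulated with 40 pM IL-6 for 5 h at 37C in the presence of compound. The 460/530 nm FRET substrate ratio is read after 2.5 h at RT. Data are normalised to 300 pM IL-6 and to 125 nM JAK inhibitor controls.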

[5] = biological target: Glucocorticoid receptor (Homo sapiens) (UniProt P04150); experiment: GR-GFP Redistribution (AID 450;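 active means compounds whose dose series gives a full or clear partial fitted curve of increased nuclear translocation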; further: potency means the concentration at half of the fitted maximal effect); conditions: U2OS GR-GFP nuclear translocation, laser cytometry, 2 h
[6] = biological target: Glucocorticoid receptor (Homo sapiens) (UniProt P04150); experiment: GR-EFC Redistribution (AID 451; calls by dose curve; further: potency means the concentration at half of the fitted maximal effect); conditions: CHO-K1 GR-EFC translocation, beta-gal luminescence, 2 h
Procedure, shortened: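 CHO-K1 cells expressing nuclear EA and GR-ED fragments of b-gal; compounds titrated up to 46 uM final, 2 h at 37 C. GR nuclear translocation read as complemented b-gal luminescence after 1 h RT detection.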

[7] = biological target: Mitogen-activated protein kinase 10 (Mus musculus) (UniProt Q61831); experiment: JNK3 AlphaScreen Assay (AID 530); conditions: JNK3 lysate, c-Jun phosphorylation; series mostly up to 57.1 µM;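 further: kinase came from lysate of stimulated human HepG2 cells; signal reports phosphorylation of biotinylated GST-cJun 1-79 at Ser73 with 10 µM ATP; on the % scale 0 is the no-effect control and ±100 the full control effect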
Procedure, shortened: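 qHTS format: compounds tested as titrations against IL-1beta/TNF-alpha-activated HepG2 lysate JNK3 with biotin-GST-cJun substrate and 10 uM ATP at room temperature. Loss of anti-phospho-cJun AlphaScreen signal indicates inhibition.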

[8] = qHTS Assay for Lipid Storage Modulators (AID 1519; calls by dose curve); conditions: Drosophila S3 cells, BODIPY lipid droplet/cell ratio, laser cytometry, cells loaded with oleic acid; for activity change, negative = inhibition: at 57.5 µM (top of the series)
Procedure, shortened: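 Cells seeded at 5,000 per well were treated with compounds over a concentration series and loaded with oleic acid (400 uM, as added). Lipid droplet fluorescence (488 nm excitation, 500-530 nm channel) was read by laser-scanning cytometry and normalized to 20 uM Triacsin C.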

[9] = Primary qHTS for small molecule stabilizers of the endoplasmic reticulum resident proteome: Secreted ER Calcium Modulated Protein (SERCaMP) assay (AID 1508630; active means well fitted curve in the direction sought with a large enough effect; an effect the other way counts as inactive or inconclusive; further: on the % scale 0 is the no-effect control and ±100 the full control effect); conditions: SH-SY5Y GLuc-SERCaMP (Gaussia luciferase released on ER calcium loss) secretion, thapsigargin, luminescence; series mostly up to 38.4 µM
Procedure, shortened: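 GLuc-SERCaMP-expressing SH-SY5Y cells, pretreated 16 h with compound, are challenged with thapsigargin to empty ER calcium stores; after 4 h, coelenterazine is added directly to the medium and luminescence is imaged.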

[10] = biological target: 3',5'-cyclic-AMP phosphodiesterase 4B (Homo sapiens) (UniProt Q07343); experiment: qHTS Assay for Inhibitors of PDE-IV (AID 607; active means well fitted activation curve with a large enough effect in the main read-out, with a control signal flat, not every such curve was filed as active; further: % of control where 0% means no effect); conditions: HEK293 ACTOne CNG channel cells, membrane potential fluorescence; series mostly up to 22.9 µM
Procedure, shortened: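 HEK293 ACTOne cells with CNG channel (1000/well), endogenous PDE4; membrane potential dye, compounds up to 22.9 uM final. Fluorescence Ex 535/Em 590; RO 20-1724 (100 uM final) as reference.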

[11] = biological target: Cytochrome P450 3A4 (Homo sapiens) (UniProt P08684); experiment: qHTS Assay for Inhibitors and Substrates of Cytochrome P450 3A4 (AID 884; active means well fitted curve in the direction sought with a large enough effect; an effect the other way counts as inactive or inconclusive; further: potency means the concentration at half of the fitted maximal effect; nearly all actives have a fitted effect of over 50% in size); conditions: recombinant CYP3A4, Luciferin-PPXE luminescence; series mostly up to 57.1 µM
Procedure, shortened: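 20 nM human CYP3A4 with 25 uM Luciferin-PPXE (at KM) in 200 mM KPO4, preincubated 10 min with compound; NADPH regeneration started a 60 min RT reaction. Luciferin detected by luminescence, normalized to 57 uM ketoconazole as full inhibition.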

[12] = biological target: Cytochrome P450 3A4 (Homo sapiens) (UniProt P08684); experiment: qHTS Assay for Activators of Cytochrome P450 3A4 (AID 885; active means well fitted curve in the direction sought with a large enough effect; an effect the other way counts as inactive or inconclusive; further: nearly all actives have a fitted effect of over 65% in size; further: potency means the concentration at half of the fitted maximal effect); conditions: recombinant CYP3A4, Luciferin-PPXE luminescence, 60 min; series mostly up to 57.1 µM
Procedure, shortened: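 Human CYP3A4 (20 nM) with Luciferin-PPXE at 25 uM (its KM) in 200 mM KPO4; 10 min compound preincubation, then NADPH regeneration and 60 min reaction at RT. Luciferin read by luminescence; normalized to 57 uM ketoconazole full inhibition.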

[13] = biological target: Cytochrome P450 1A2 (Homo sapiens) (UniProt P05177); experiment: p450-cyp1a2 (AID 410; calls by dose curve;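 further: -100% = full effect of reference inhibitor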); conditions: recombinant CYP1A2, luciferin-ME demethylation, luminescence; series mostly up to 57 µM
Procedure, shortened: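 Human CYP1A2 (20nM) demethylated Luciferin-ME at its Km (100uM) in 100mM KPO4. After 10 min compound preincubation, NADPH regeneration ran the reaction 60 min at room temperature. Luciferin was read by luminescence, normalized to 57 uM furafylline.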

[14] = biological target: Cytochrome P450 2D6 (Homo sapiens) (UniProt P10635); experiment: qHTS Assay for Inhibitors and Substrates of Cytochrome P450 2D6 (AID 891; active means well fitted curve in the direction sought with a large enough effect; an effect the other way counts as inactive or inconclusive; further: potency means the concentration at half of the fitted maximal effect; nearly all actives have a fitted effect of over 60% in size); conditions: recombinant CYP2D6, luciferin-ME EGE luminescence; series mostly up to 57.1 µM
Procedure, shortened: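 Human CYP2D6 (5 nM) with 30 uM Luciferin-ME EGE (at Km) in 100 mM KPO4, compound preincubated 10 min, then NADPH regeneration system for 60 min at room temperature. Luciferin read by luminescence; normalized to 1.43 uM quinidine.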

[15] = Confirmation and Secondary Assay for Modulators of Hemoglobin Beta Chain Splicing at IVS2 654 locus (AID 910; active means well fitted curve in the direction sought with a large enough effect; an effect the other way counts as inactive or inconclusive;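 further: HeLa cells stably carrying EGFP split by mutant beta-globin IVS2-654 intron; % of control where 0% means no effect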); conditions: HeLa EGFP-654 splicing reporter, GFP fluorescence, 48 h; series mostly up to 38.3 µM
Procedure, shortened: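 HeLa cells stably expressing EGFP interrupted by β-globin IVS2-654 intron, seeded overnight in Opti-MEM/2% FCS, then treated 2 days at 37 °C. Restored splicing read as total peak GFP intensity per well by laser scanning cytometry (488 nm excitation, 500–520 nm emission); 500 nM antisense PNA as control.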

[16] = qHTS Assay for Identification of Small Molecule Agonists for Hypoxia Response Element Signaling Pathway (AID 914; active means well fitted activation curve with a large enough effect in the signal ratio, with a control signal flat, not every such curve was filed as active; the % refers to the signal ratio; further: % of control where 0% means no effect); conditions: ME-180 (cervical carcinoma) HRE-bla reporter, beta-lactamase ratio, CoCl2, 17 h; activation: stronger effect = higher value
Procedure, shortened: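 HRE-bla ME-180 assay for agonist-like enhancement of an EC50 CoCl2 stimulus: 17 h at 37 degrees Celsius, CCF4 for 2.5 h, ratiometric 460/530 nm signal converted to %Activity and fitted to AC50.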

[17] = Confirmation and Secondary Assay for Modulators of Hemoglobin Beta Chain Splicing at IVS2 705 locus (AID 930; active means well fitted curve in the direction sought with a large enough effect; an effect the other way counts as inactive or inconclusive;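 further: HeLa cells stably expressing the EGFP-705 splicing reporter; GFP fluorescence per well restored by corrected splicing of the IVS2-705 intron in EGFP; % of control where 0% means no effect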); conditions: HeLa EGFP-705 splicing reporter, GFP fluorescence, 48 h; series mostly up to 38.3 µM
Procedure, shortened: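 HeLa IVS2-705 EGFP reporter cells, 500/well, compound 2 d at 37C; correct splicing yields fluorescent EGFP. Control: 500 nM antisense PNA. Read-out: total peak GFP intensity.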

[18] = measured here: cell count channel max response
[19] = measured here: lipid channel max response

Chain of 3',5'-cyclic-AMP phosphodiesterase 4B (Homo sapiens) (Q07343 whole entry, looked up): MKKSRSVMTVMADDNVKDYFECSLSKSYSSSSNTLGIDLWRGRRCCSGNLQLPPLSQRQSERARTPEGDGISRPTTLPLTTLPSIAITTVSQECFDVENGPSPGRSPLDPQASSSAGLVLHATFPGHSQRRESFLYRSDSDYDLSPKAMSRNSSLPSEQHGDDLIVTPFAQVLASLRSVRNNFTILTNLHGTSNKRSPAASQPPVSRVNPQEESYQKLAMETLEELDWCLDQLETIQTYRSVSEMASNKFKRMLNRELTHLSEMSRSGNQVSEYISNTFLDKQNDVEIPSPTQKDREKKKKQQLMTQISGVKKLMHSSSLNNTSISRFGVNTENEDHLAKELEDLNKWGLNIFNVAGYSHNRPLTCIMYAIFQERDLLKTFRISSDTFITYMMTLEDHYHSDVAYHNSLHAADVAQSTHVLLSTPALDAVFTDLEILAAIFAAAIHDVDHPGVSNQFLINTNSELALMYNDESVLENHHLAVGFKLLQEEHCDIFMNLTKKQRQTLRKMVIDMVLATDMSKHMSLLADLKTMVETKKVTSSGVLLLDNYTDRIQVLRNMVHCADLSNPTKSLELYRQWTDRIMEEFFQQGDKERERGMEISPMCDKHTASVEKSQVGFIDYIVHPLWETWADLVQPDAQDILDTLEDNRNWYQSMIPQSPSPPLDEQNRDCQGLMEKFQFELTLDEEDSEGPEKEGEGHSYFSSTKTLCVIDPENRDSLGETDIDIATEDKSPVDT
Chain of Lysosomal acid glucosylceramidase (Homo sapiens) (P04062 whole entry, looked up): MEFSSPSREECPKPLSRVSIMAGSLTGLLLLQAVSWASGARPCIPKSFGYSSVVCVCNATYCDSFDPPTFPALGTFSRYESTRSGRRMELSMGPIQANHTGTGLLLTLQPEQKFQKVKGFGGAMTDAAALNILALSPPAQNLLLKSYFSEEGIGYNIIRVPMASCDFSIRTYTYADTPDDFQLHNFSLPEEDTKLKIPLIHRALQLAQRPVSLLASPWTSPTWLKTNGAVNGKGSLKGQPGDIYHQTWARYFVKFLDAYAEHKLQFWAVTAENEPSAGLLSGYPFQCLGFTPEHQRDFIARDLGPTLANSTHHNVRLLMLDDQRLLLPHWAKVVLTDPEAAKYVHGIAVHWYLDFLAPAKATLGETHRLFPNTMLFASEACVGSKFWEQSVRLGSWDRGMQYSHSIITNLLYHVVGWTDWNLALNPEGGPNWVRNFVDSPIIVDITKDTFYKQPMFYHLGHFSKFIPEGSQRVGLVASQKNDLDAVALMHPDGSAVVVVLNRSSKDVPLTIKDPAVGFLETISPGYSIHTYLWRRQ
Chain of Glucocorticoid receptor (Homo sapiens) (P04150 whole entry, looked up, the tested form may be a part): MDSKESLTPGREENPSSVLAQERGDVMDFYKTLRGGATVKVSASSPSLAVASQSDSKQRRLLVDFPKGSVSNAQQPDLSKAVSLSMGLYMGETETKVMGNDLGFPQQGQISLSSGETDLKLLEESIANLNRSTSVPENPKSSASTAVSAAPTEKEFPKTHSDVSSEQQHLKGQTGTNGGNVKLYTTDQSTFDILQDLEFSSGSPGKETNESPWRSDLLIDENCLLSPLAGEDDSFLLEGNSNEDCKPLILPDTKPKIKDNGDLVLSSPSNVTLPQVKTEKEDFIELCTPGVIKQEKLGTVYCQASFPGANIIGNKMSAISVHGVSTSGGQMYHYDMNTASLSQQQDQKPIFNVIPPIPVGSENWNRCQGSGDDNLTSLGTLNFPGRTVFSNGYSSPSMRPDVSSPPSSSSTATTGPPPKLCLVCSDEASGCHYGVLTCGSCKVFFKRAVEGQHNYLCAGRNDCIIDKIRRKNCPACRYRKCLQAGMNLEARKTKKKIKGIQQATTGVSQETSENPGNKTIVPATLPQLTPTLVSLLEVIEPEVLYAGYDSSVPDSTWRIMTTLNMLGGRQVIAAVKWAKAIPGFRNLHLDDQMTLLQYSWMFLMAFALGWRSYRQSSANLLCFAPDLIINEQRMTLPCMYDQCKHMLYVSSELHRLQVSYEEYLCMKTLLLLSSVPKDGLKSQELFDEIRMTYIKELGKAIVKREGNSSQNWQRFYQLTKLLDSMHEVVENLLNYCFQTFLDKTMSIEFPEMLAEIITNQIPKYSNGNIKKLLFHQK
Chain of Cytochrome P450 3A4 (Homo sapiens) (P08684 whole entry, looked up): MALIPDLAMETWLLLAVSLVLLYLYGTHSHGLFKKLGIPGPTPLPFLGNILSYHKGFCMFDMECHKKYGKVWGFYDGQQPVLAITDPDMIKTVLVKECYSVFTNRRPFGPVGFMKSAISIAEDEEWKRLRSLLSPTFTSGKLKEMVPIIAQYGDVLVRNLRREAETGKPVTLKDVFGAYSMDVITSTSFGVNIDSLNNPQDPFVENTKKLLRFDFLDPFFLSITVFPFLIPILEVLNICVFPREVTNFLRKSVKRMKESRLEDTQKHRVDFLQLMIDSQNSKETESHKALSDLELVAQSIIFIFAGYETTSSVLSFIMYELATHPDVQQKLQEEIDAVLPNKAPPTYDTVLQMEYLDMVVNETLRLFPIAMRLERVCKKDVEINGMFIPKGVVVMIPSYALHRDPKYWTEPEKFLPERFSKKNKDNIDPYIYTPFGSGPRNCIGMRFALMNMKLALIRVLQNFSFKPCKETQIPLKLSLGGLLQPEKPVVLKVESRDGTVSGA
Chain of Cytochrome P450 2D6 (Homo sapiens) (P10635 whole entry, looked up): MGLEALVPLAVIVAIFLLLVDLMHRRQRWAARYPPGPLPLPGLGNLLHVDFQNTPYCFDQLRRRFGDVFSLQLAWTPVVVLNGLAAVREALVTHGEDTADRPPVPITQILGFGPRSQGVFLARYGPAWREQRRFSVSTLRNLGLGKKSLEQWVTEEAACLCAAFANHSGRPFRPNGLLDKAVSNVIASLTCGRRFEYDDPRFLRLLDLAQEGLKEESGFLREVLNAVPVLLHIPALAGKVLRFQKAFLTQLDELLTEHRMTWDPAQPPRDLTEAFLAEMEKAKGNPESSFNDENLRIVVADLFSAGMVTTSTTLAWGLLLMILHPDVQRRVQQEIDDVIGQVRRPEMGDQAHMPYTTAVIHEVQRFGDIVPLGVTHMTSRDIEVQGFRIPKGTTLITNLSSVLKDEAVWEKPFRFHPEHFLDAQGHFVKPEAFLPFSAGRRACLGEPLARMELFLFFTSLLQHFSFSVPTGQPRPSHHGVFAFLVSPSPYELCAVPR
Chain of Cytochrome P450 1A2 (Homo sapiens) (P05177 whole entry, looked up): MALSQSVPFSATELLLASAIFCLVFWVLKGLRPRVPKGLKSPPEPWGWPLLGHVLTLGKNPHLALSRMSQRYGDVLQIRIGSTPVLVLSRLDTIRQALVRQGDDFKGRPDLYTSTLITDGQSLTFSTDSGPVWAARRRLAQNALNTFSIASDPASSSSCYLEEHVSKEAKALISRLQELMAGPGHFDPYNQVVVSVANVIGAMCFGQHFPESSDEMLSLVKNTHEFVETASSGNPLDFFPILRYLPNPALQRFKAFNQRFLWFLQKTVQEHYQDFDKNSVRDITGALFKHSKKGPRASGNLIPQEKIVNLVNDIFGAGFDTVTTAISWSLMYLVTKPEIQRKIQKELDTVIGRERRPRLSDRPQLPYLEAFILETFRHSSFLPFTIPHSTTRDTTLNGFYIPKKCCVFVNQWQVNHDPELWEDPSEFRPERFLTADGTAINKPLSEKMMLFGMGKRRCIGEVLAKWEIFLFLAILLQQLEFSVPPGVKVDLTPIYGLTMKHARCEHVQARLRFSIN

COc1cccc(-c2cc(NCc3cccc(C)c3)ncn2)c1
Potency [1]: > 11.4 µM (inactive)
activity change, negative = inhibition [2]: -1.98% (inactive)
activity change, negative = inhibition [3]: -3.2% (inactive)
activity, negative = inhibition [4]: -11.9% (inactive)
Potency [5]: > 46 µM (inactive)
Potency [6]: > 46 µM (inactive)
Potency [7]: inactive
activity change, negative = inhibition [8]: -15.5% (inactive)
max response [8, 18]: 8.52%
max response [8, 19]: -6.01%
outcome [9]: inactive

Cc1nc2cnc(N3CCNCC3)nc2n(C2CC2)c1=O
Potency [1]: > 11.4 µM (inactive)
activity change, negative = inhibition [2]: 5.94% (inactive)
activity change, negative = inhibition [3]: 3.04% (inactive)
activity, negative = inhibition [4]: -7.48% (inactive)
Potency [5]: > 9.22 µM (inactive)
Potency [6]: > 46 µM (inactive)
Potency [7]: inactive
Potency [10]: inactive
activity change, negative = inhibition [8]: 0.607% (inactive)
max response [8, 18]: 18.2%
max response [8, 19]: 19.1%
outcome [9]: inactive

COc1ncc2nc(-c3cn(C)c4ccccc34)c(=O)n(Cc3ccc(F)cc3)c2n1
Potency [1]: > 11.4 µM (inactive)
activity change, negative = inhibition [2]: 10.6% (inactive)
activity change, negative = inhibition [3]: -4.65% (inactive)
activity, negative = inhibition [4]: 20.2% (inactive)
Potency [5]: > 9.22 µM (inactive)
Potency [6]: > 46 µM (inactive)
Potency [7]: inactive
Potency [10]: inactive
Potency [11]: 6.31 µM (active)
Potency [12]: inactive
activity change, negative = inhibition [8]: 3.02% (inactive)
max response [8, 18]: 18.8%
max response [8, 19]: 23.9%
outcome [9]: inactive

COC(=O)N1CCC2(CC1)CCN(C(c1ccccc1)c1ccccc1)CC2
Potency [1]: > 11.4 µM (inactive)
activity change, negative = inhibition [2]: -7.14% (inactive)
Potency [13]: inactive
Potency [6]: > 46 µM (inactive)
Potency [7]: inactive
Potency [10]: inactive
Potency [12]: 12.6 µM (active)
Potency [14]: 7.94 µM (active)
activity change, negative = inhibition [8]: 2.35% (inactive)
max response [8, 18]: 5.65%
max response [8, 19]: 12.4%
outcome [9]: inactive

COc1ccccc1CN1CCCC2(CCN(C(=O)c3cnccn3)CC2)C1
Potency [1]: > 11.4 µM (inactive)
activity change, negative = inhibition [2]: 4.14% (inactive)
Potency [13]: inactive
Potency [6]: > 46 µM (inactive)
Potency [7]: inactive
Potency [10]: inactive
Potency [12]: inactive
Potency [14]: 3.98 µM (active)
activity change, negative = inhibition [8]: 3.91% (inactive)
max response [8, 18]: -6.38%
max response [8, 19]: 0.432%
outcome [9]: inactive

COc1ccccc1CNc1ncncc1-c1ccccc1CN(C)C
Potency [1]: > 11.4 µM (inactive)
activity change, negative = inhibition [2]: -14.2% (inactive)
activity change, negative = inhibition [3]: -25.5% (inactive)
activity, negative = inhibition [4]: 6.72% (inactive)
Potency [5]: > 46 µM (inactive)
Potency [6]: > 46 µM (inactive)
Potency [7]: inactive
Potency [10]: inactive
Potency [15]: inactive
activation [16]: -9.29% (inactive)
outcome [17]: inactive
activity change, negative = inhibition [8]: 5.27% (inactive)
max response [8, 18]: 12.7%
max response [8, 19]: 17.5%
outcome [9]: inactive

O=C(c1cccc(F)c1)N1CCC[C@@]2(CCN(Cc3ccccc3)C2)C1
Potency [1]: > 11.4 µM (inactive)
activity change, negative = inhibition [2]: -3.14% (inactive)
activity change, negative = inhibition [3]: -11.7% (inactive)
activity, negative = inhibition [4]: 9.35% (inactive)
Potency [6]: > 46 µM (inactive)
Potency [7]: inactive
Potency [10]: inactive
activity change, negative = inhibition [8]: -0.915% (inactive)
max response [8, 18]: 11.6%
max response [8, 19]: 12%
outcome [9]: inactive

Source: PubChem BioAssay (NCATS)
